Compound activity from PubChem.
The entries come from a sample that favours hits as a whole.
NTMT1 inhibitor = blocks human N-terminal methyltransferase 1 activity; NTMT1 MTase-Glo SAH luminescence, purified enzyme; Potency, µM (titrated, usually from 114 µM), for the others: at the highest dose activity change, negative = inhibition, actives largely listed as inhibitors; hit rate 2.5% among 59,000; AID 1645870;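 note: plate controls were DMSO vehicle for no effect and no enzyme for full effect; nearly all actives have a fitted effect of over 65% in size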
Target sequence (Q9BV86 whole entry, looked up): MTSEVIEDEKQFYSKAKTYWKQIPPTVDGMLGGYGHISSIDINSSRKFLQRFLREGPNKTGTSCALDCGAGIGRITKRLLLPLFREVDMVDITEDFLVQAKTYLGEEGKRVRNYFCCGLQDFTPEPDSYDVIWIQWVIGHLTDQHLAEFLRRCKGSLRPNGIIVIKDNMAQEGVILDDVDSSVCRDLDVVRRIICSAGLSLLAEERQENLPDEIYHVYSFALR
FH mod = Identification of activators of human fumarate hydratase by quantitative high-throughput screening. Fumarate hydratase, mitochondrial (Homo sapiens), P07954. FH coupled MDH/diaphorase resazurin fluorescence, 15 min. Potency, µM (titrated, usually from 79.9 µM), without a hit: top-dose activity change, negative = inhibition, most hits filed as inhibitors. hit rate 0.22% among 54,000. AID 1347055, 2019; note: % is set by controls: 0 for no effect and ±100 for the full control effect; the screen sought activators but most active calls are inhibition curves; nearly all actives have a fitted effect of over 45% in size
Target sequence (P07954 whole entry, looked up): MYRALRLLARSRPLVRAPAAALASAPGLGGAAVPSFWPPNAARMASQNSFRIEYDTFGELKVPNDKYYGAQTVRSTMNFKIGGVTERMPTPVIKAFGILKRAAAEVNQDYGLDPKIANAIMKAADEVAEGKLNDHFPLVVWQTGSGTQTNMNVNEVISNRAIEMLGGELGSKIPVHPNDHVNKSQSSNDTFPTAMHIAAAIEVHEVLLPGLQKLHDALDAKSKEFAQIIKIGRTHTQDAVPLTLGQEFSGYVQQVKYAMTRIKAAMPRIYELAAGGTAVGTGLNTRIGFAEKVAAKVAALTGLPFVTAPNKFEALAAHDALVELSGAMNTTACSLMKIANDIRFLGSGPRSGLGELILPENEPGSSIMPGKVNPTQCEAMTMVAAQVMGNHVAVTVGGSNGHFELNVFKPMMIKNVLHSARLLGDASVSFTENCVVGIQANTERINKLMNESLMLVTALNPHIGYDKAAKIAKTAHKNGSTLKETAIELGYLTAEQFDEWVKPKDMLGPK
p53null 39C kill = kills p53 null cells at the nonpermissive temperature; Potency, µM (titrated, usually from 46.1 µM), for inactives: at the top dose activity, negative = cell killing, usual class: cytotoxic; hit rate 0.97% among 55,000; AID 904; H1299 p53-null (neo) cells, 39C, ATPlite viability, 24 h;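 note: 0% = DMSO only and -100% = full killing by 100 µM tamoxifen; nearly all actives have a fitted effect of over 50% in size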
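Luminescent ATP signal reported cell survival after H1299 lines (neo, p53 null; or p53 A138V) received up to 46 uM compound and 24 hr incubation at 39C.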
GALC G270D up = raises human GALC G270D mutant activity in cells; AID 1159614; P54803; hit rate 0.1% among 45,000; 145M-Twi-hGALC-G270D cells (Twitcher mouse brain line with human GALC G270D), HMU-beta-Gal fluorescence, 48 h; Potency, µM (titrated, usually from 57.5 µM), hits mostly activators; note: 0% is about no effect; nearly all actives have a fitted effect of over 65% in size
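Live 145M-Twi cells (Twitcher mouse brain-derived, GALC-null) stably expressing human GALC-G270D, with a wild-type GALC line, were compound-treated. Residual GALC activity was then read as fluorescence from 0.1 mM final HMU-β-gal at pH 5.2; higher signal means activation.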
p53null 32C tox = selectivity test: cytotoxicity in p53 null cells, permissive temperature; Potency, µM (highest dose often 46.1 µM), without a hit: at the top dose activity change, negative = cytotoxicity, most hits filed as cytotoxic; H1299-neo p53 null cells, ATP luminescence, 24 h, 32C; hit rate 0.62% among 55,000;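 note: 0% = DMSO only and -100% = full killing by 100 µM tamoxifen; nearly all actives have a fitted effect of over 55% in size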
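ATP-content luminescence in p53-null H1299-neo cells after 24 h compound exposure (up to 46 uM) at 32C permissive temperature; 0% and 100% killing set by DMSO and 100 uM tamoxifen; Hill-equation AC50.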
* = called active by the depositor; i = inactive; u = inconclusive; x = no result given; ! = not active in a repeat; [ ] = another dose, or the depositor's remark. Calls come from the whole dose curve; as a rule, active = well fitted curve in the direction sought with a large enough effect; inconclusive = small, poorly fitted or top-dose-only effect, or another doubt; inactive = no such curve, though single readings can be large; an effect the other way counts as inactive or inconclusive. Potency is the fitted concentration of half-maximal effect.

SMILES | NTMT1 inhibitor | FH mod | p53null 39C kill | GALC G270D up | p53null 32C tox
O=C1N/C(=C\c2ccco2)C(=O)N1Cc1ccccc1 | 0.8%[57.5 µM] | x | x | x | x
Cc1ccc2nc(N3CCN(c4cccc(C(F)(F)F)c4)CC3)c3nnnn3c2c1 | x | x | -0.3% | x | -11.0%
CCCCCCCCc1ccc(CCC(N)(CO)CO)cc1 | 44.7µM*! | 6.6% | x | x | x
Cc1ccc2nc(-c3ccc(NC(=O)CN4C(=O)c5ccccc5C4=O)cc3)sc2c1 | x | x | x | x | 22.4µM*
NC(=S)c1ccc[n+]([C@@H]2O[C@@H](COP(=O)([O-])OP(=O)(O)OC[C@H]3O[C@@H](n4cnc5c(N)ncnc54)[C@H](OP(=O)(O)O)C3O)C(O)C2O)c1 (some centres not stated) | x | -7.6%[53.3 µM] | x | x | x
COc1ccc(C)cc1NC(=O)CCS(=O)(=O)c1cc2c3c(c1)CCN3C(=O)CC2 | 44.7µM* | -5.0% | 4.1% | i | -1.2%
O=[N+]([O-])c1ccccc1-c1nc(NCc2ccc(-c3cccnc3)cc2)c2ccccc2n1 | 11.1% | x | x | x | x
O=c1c(-c2ccc(O)cc2)coc2cc(OC3O[C@H](CO)[C@H](O)[C@H](O)[C@H]3O)cc(O)c12 (some centres not stated) | 24.1µM* | u | x | x | x
O=C(Nc1ccc([S+](=O)([O-])Nc2nccs2)cc1)C1CCNCC1 | -2.4% | x | x | x | x
Cc1oc2ccc(O)c(CN(C)Cc3ccccc3)c2c1C(=O)Nc1cccc(C(F)(F)F)c1 | -5.3% | u | 22.4µM* | i | 16.7%
Cc1c(-c2ccccc2)c(=O)oc2c(CN3CCN(C)CC3)c(O)ccc12 | -7.2% | 5.4% | 18.3% | 4.47µM* | -5.7%
Cc1cc(Br)ccc1NC(=O)CN1C(=O)c2cccnc2Sc2ccccc21 | 79.4µM* | 4.4% | -8.7% | i | -2.1%
CCNC(=O)C1CCCN(c2nnc(C)c3c(C)n(-c4ccc(C)cc4)nc23)C1 (configuration not stated) | -1.6% | u | -17.6% | i | 1.7%
CCn1c(=N)c(C(=O)NC2CCCCC2)cc2c(=O)n3cccc(C)c3nc21 | 0.6% | -0.2% | -5.9% | 28.2µM* | 2.8%
c1cn2cc(-c3ccc4cn[nH]c4c3)nc(Nc3ccc(N4CCOCC4)cc3)c2n1 | 20µM* | -5.5% | x | x | x
COc1ccc(CCC(=O)NCCc2nc3ccccc3n2CCOc2ccc(C)cc2)cc1 | -26.1% | x | x | x | x
Cc1ccc(CSc2nc3cccnc3n2Cc2ccc(C(=O)NCc3cccs3)cc2)cc1 | u | -11.2% | 15.8µM* | i | u
Cc1cc2oc(=O)c(CC(=O)O)c(C)c2c2occ(-c3ccccc3)c12 | 28.2µM* | -19.8% | -29.9% | i | u
Cc1c(OCC(F)(F)F)ccnc1CS(=O)c1nc2ccccc2[nH]1 (configuration not stated) | 44.7µM*! | -9.5%[53.3 µM] | x | i | x
O=C(/C=C/c1cccnc1)NCCCCC1CCN(C(=O)c2ccccc2)CC1 | 15.3% | x | x | x | x
CCOC(=O)c1ccc(O)c(O)c1 | u | -8.4%[53.3 µM] | x | i | x
COc1ccc(CNC(=O)C2CCN(c3nnc(C)c4c(C)n(-c5ccc(C)cc5)nc34)CC2)cc1 | u | -11.2% | 12.6µM* | i | u
CSc1ncc(C(=O)N2CCN(c3cccc(C(F)(F)F)c3)CC2)c(C)n1 | 17.8% | -3.1% | -10.6% | i | -9.3%
COc1ccc(-c2oc3ncnc(N)c3c2-c2ccc(NC(=O)Nc3cc(C(F)(F)F)ccc3F)cc2)cc1 | -10.4% | 0.6% | x | x | x
C[N+](C)(C)CC[N+]1(C)Cc2c(Cl)c(Cl)c(Cl)c(Cl)c2C1 | 7.94µM* | -8.1%[53.3 µM] | x | i | x
SMILES | NTMT1 inhibitor | FH mod | p53null 39C kill | GALC G270D up | p53null 32C tox
C=CC(=O)N1C[C@H](Nc2ncnc3[nH]ccc23)CC[C@@H]1C | 9.6% | x | x | x | x
Cc1ccc(-c2nnc(NC(=O)c3ccc4c(c3)OCCO4)o2)c(C)c1 | 18.7% | 23.6% | 25.1µM* | i | -14.8%
CC(C)COc1ccc(C(=O)Nc2nnc(S(=O)(=O)N(C)Cc3ccco3)s2)cc1 | 4.9% | -0.2% | 10µM* | i | u
CC[C@H]1OC(=O)[C@H](C)C(=O)[C@H](C)[C@@H](O[C@H]2O[C@H](C)C[C@H](N(C)C)[C@H]2O)[C@](C)(OC)C[C@@H](C)C(=O)[C@H](C)[C@H]2N(CCCCn3cnc(-c4cccnc4)c3)C(=O)O[C@]12C | -3.7% | x | x | x | x
CC(C)(O)c1coc(S(=O)(=O)NC(=O)Nc2c3c(cc4c2CCC4)CCC3)c1 | 17.4% | x | x | x | x
COc1ccc(NC(=O)N2CCN3CCCCC3C2)cc1OC (configuration not stated) | -5.8% | -15.6% | 22.3% | i | 4.2%
O=C(NC1CCCCC1)c1cccc(COCC(F)(F)F)c1 | x | x | -8.6% | x | 1.5%
FC(F)(F)c1ccc(CNc2nc(-c3ccccc3C(F)(F)F)nc3ccccc23)cc1 | 22.4% | x | x | x | x
Cc1ccc(-c2nc3ccccn3c2Nc2ccc3c(c2)OCO3)o1 | 15.8µM* | u | 8.0% | i | -1.0%
Cc1cccn2c(=O)c3cc(C(=O)NC(C)c4ccccc4)c(=N)n(CCOCCO)c3nc12 (configuration not stated) | -15.1% | 9.6% | 15.4% | i | 3.1%
Cc1ccc(/C=C/C(=O)N2CCN(c3cccc(C(F)(F)F)c3)CC2)cc1 | x | x | -5.9% | x | -17.2%
CCCN(CCC)C(=O)Cn1c(=O)n(-c2ccc(Cl)cc2)c(=O)c2c3c(sc21)CCCC3 | 5.7% | -2.7% | -0.4% | i | 3.7%
C[C@H]1CN(C2COC2)CCN1c1ccc(Nc2cc(-c3ccnc(N4CCn5c(cc6c5CC(C)(C)C6)C4=O)c3CO)cn(C)c2=O)nc1 | -10.3% | x | x | x | x
Cc1nc([C@](C)(O)CO)sc1-c1cnc(N)c(O[C@H](C)c2cc(F)ccc2-n2nccn2)c1 | -3.2%[57.5 µM] | 2.4% | x | x | x
Cc1c(C)n(Cc2ccccc2)c2ccc(C(=O)OCCN(C)C)cc12 | 5.62µM* | -7.6%[53.3 µM] | x | i | x
O=c1c(-n2ccnn2)c[nH]n1-c1cc(N2CCOCC2)ncn1 | 3.03µM*! | x | x | x | x
Cc1ccc(CNC(=O)c2ccc3c(c2)c(C)c(C)n3Cc2ccccc2)o1 | 22.4µM* | -26.8% | u | i | 10.3%
